The values below come from PMC7862700, “An all-to-all approach to the identification of sequence-specific readers for epigenetic DNA modifications on cytosine”.

Common to all, as to test: DAPPL (digital affinity profiling via proximity ligation, sequencing); 10 mM Tris-HCl pH 7.5, 50 mM NaCl, 1 mM DTT, 4% glycerol, room temperature, 30 min; GST-TFs on glutathione beads, 16-mer random dsDNA library, 0.1% formaldehyde crosslink after washing; high values mean tight binding
The target in one test is T1, FEV (Homo sapiens, UniProt Q99581 1-238).
T1 sequence: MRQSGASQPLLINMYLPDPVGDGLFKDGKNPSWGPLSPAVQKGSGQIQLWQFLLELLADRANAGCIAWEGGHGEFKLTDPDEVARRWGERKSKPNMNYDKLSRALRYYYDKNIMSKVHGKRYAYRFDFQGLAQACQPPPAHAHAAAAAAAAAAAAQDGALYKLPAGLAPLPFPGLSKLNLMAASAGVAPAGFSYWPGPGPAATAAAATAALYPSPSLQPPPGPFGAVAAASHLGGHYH
To be noted: protein: recombinant; tags: N-terminal GST; dsDNA, one strand shown. Put shortly:
(§1)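 Binding signal is defined as a hexamer's read frequency for one factor over its frequency for the tag-only sample. To obtain reads, GST-fused human transcription factors were expressed in yeast, captured on glutathione beads, barcoded with DNA and pooled with that sample. Pools met 200 nmole of a 16-mer random double-stranded DNA library in Tris/NaCl/DTT/glycerol buffer for 30 min at room temperature before washing, 0.1% formaldehyde crosslinking, proximity ligation (BsaI/T4 ligase, 1 h, 37 °C), PCR and Illumina NextSeq500 sequencing.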

The target in another test is ETV5 (Homo sapiens, UniProt P41161 1-510). To be noted: protein: recombinant; tags: N-terminal GST; dsDNA, one strand shown. A digest of the protocol: as §1
ETV5, sequence (P41161 whole entry): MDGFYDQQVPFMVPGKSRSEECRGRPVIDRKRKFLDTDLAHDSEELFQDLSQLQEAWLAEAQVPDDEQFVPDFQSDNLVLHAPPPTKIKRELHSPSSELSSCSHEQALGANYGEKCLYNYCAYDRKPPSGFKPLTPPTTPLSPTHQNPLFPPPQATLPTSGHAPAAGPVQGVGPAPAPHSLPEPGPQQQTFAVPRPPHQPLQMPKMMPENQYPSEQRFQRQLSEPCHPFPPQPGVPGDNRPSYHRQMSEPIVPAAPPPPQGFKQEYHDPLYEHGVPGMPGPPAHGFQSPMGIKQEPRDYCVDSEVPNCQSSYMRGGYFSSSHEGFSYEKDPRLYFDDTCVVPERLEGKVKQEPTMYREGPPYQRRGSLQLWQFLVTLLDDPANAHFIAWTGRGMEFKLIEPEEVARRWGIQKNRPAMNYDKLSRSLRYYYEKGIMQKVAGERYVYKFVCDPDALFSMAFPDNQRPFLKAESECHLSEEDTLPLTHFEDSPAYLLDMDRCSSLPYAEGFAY
The target of another test is HSF1 (Homo sapiens, UniProt Q00613 1-529). To be noted: protein: recombinant; tags: N-terminal GST; chain copies: 3; dsDNA, one strand shown. A digest of the protocol: as §1
HSF1, sequence (Q00613 whole entry): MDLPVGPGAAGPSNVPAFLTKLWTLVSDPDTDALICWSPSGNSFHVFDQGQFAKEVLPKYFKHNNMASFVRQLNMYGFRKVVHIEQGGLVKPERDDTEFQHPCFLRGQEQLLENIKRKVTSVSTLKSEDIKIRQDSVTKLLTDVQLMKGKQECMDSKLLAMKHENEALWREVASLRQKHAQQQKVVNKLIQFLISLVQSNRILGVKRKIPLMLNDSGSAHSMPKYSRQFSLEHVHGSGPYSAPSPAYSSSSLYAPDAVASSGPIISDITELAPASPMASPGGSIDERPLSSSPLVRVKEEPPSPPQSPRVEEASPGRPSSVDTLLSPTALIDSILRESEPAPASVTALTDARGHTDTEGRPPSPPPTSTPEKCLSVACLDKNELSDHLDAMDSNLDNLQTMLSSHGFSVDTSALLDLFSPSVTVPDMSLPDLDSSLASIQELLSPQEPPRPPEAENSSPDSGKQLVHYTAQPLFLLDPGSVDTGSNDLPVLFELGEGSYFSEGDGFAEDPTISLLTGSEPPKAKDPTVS
For a further test, the target named is T2, SPIC (Homo sapiens, UniProt Q8N5J4 1-248).
T2 sequence: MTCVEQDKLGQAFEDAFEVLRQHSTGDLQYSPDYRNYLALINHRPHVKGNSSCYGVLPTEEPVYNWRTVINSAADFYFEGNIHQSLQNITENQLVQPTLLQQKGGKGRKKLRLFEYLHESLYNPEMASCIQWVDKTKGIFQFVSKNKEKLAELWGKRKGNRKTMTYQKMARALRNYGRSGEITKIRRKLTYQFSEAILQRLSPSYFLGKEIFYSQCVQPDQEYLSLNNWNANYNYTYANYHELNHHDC
To be noted: protein: recombinant; tags: N-terminal GST; dsDNA, one strand shown. Put shortly:
as §1

The target of a further test is ELF4 (Homo sapiens, UniProt Q99607 1-663). To be noted: protein: recombinant; tags: N-terminal GST; dsDNA, one strand shown. A digest of the protocol: as §1
ELF4, sequence (Q99607 whole entry): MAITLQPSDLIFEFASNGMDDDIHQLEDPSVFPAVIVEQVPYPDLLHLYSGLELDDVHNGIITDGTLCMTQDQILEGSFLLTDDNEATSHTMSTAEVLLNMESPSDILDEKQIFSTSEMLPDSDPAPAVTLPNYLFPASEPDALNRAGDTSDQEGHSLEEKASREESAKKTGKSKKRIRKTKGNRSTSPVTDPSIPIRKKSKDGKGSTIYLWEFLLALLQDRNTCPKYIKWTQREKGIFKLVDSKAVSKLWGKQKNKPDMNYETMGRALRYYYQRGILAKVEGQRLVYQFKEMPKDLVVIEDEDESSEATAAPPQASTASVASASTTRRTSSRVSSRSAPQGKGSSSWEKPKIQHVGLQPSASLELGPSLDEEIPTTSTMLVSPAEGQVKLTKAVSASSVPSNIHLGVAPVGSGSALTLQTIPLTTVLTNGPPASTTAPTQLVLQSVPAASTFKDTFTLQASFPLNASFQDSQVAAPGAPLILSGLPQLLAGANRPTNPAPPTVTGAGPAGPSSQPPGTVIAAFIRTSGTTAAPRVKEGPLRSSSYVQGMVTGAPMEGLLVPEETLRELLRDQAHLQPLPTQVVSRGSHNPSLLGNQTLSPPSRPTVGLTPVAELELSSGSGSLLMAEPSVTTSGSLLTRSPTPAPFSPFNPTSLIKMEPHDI
The target of another test is T3, ELK4 (Homo sapiens, UniProt P28324-2 1-405).
T3 sequence: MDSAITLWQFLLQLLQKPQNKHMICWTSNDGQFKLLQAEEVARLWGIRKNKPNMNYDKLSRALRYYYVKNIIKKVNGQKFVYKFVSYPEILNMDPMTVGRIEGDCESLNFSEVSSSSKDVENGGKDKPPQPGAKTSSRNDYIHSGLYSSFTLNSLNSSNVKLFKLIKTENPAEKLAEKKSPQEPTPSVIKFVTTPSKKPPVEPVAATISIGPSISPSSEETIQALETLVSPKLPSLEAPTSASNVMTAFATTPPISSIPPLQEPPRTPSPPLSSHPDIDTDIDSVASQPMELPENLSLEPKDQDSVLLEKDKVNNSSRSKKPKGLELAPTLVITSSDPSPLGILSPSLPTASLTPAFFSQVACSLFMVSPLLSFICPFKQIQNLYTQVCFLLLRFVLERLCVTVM
To be noted: protein: recombinant; tags: N-terminal GST; dsDNA, one strand shown. A digest of the protocol: as §1

The next test has as its target T4, ETV2 (Homo sapiens, UniProt O00321 1-342).
T4 sequence: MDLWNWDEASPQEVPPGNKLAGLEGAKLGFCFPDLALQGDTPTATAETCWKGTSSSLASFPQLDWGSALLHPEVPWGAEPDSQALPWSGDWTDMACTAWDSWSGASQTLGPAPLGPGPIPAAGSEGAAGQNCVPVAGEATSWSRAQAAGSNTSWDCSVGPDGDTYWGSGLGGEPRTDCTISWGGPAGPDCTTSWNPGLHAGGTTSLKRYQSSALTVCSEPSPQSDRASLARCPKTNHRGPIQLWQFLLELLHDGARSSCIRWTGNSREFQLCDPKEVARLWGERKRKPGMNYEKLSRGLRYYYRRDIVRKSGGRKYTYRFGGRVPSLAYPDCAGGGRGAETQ
To be noted: protein: recombinant; tags: N-terminal GST; dsDNA, one strand shown. Put shortly:
as §1

In another test the target is T5, ELF3 (Homo sapiens, UniProt P78545 1-371).
T5 sequence: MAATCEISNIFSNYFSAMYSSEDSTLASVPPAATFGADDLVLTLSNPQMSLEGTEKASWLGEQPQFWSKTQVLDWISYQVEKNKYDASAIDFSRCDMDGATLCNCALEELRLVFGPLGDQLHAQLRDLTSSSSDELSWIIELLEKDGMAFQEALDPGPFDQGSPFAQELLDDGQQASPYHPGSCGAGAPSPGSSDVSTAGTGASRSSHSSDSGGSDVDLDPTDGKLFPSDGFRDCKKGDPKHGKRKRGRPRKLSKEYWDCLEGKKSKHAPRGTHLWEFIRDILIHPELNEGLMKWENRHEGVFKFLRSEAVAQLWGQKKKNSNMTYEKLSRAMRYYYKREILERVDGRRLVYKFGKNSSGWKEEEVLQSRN
To be noted: protein: recombinant; tags: N-terminal GST; dsDNA, one strand shown. Put shortly:
as §1

The next test concerns the target CRX (Homo sapiens, UniProt O43186 1-299). To be noted: protein: recombinant; tags: N-terminal GST; dsDNA, one strand shown. Put shortly: as §1
A further test deals with ETV1 (Homo sapiens, UniProt P50549 1-477). To be noted: protein: recombinant; tags: N-terminal GST; dsDNA, one strand shown. Put shortly: as §1
ETV1, sequence (P50549 whole entry): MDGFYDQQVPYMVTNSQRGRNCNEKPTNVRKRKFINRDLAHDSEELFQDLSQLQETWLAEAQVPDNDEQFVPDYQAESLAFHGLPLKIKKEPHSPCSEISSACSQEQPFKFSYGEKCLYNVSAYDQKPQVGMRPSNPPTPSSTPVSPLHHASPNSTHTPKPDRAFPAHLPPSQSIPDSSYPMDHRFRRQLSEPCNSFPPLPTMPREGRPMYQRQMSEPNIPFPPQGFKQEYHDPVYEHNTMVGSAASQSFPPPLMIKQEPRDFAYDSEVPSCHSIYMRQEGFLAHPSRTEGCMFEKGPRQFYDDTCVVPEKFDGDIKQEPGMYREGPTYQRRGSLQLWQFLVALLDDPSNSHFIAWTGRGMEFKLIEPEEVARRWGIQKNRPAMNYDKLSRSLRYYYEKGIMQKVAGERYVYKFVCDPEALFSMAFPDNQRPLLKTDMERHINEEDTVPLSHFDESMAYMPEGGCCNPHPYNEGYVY
The target in a further test is T6, ERF (Homo sapiens, UniProt P50548 1-548).
T6 sequence: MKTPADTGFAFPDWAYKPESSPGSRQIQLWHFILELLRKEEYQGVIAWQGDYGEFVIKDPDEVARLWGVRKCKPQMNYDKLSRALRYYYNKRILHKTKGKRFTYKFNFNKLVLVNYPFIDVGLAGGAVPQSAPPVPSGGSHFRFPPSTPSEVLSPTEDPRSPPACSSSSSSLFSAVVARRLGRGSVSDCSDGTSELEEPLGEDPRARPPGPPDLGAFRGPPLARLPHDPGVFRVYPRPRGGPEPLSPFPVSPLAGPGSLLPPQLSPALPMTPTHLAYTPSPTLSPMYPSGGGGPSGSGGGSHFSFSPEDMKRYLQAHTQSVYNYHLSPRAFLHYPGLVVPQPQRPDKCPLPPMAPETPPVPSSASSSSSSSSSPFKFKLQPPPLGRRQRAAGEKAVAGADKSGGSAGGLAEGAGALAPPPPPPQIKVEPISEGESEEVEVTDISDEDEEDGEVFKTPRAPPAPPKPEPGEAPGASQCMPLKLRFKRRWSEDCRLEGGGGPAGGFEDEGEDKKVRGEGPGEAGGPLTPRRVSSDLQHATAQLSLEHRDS
The following applies: protein: recombinant; tags: N-terminal GST; dsDNA, one strand shown. A digest of the protocol: as §1

The target of another test is T7, ETV3L (Homo sapiens, UniProt Q6ZN32 1-361).
T7 sequence: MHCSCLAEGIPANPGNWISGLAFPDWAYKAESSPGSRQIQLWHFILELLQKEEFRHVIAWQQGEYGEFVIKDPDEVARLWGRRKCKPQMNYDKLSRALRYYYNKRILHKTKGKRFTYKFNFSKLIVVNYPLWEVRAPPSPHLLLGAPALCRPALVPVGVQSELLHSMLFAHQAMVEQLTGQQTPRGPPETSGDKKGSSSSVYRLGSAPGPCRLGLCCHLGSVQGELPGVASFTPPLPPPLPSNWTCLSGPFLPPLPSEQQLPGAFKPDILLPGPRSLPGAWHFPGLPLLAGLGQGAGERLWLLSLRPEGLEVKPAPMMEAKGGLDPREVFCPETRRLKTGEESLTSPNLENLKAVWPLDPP
The following applies: protein: recombinant; tags: N-terminal GST; dsDNA, one strand shown. A digest of the protocol: as §1

For a further test, the target named is T8, ETS2 (Homo sapiens, UniProt P15036 1-469).
T8 sequence: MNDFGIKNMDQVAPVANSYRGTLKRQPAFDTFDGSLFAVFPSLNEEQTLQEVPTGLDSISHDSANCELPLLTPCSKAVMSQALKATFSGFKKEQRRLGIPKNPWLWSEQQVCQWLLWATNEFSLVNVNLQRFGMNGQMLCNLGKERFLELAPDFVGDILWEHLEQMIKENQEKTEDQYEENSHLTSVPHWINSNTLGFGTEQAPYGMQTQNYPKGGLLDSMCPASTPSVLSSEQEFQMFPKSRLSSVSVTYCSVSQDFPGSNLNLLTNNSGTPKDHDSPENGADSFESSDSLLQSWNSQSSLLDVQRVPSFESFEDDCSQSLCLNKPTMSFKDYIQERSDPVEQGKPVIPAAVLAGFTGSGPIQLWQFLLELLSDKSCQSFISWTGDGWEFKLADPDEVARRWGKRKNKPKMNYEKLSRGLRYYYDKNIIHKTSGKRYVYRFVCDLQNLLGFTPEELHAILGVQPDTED
To be noted: protein: recombinant; tags: N-terminal GST; dsDNA, one strand shown. A digest of the protocol:
as §1

The target of a further test is T9, SPDEF (Homo sapiens, UniProt O95238 1-335).
T9 sequence: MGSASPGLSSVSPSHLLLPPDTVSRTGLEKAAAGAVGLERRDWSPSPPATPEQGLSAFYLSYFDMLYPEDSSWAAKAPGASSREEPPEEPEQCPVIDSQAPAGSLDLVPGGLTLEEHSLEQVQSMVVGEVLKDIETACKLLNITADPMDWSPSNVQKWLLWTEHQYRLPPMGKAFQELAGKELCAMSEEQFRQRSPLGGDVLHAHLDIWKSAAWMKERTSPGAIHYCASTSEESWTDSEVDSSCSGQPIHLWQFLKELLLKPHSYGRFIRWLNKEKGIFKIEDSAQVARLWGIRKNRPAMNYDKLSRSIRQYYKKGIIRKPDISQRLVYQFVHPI
The following applies: protein: recombinant; tags: N-terminal GST; dsDNA, one strand shown. A digest of the protocol:
as §1

In a further test the target is T10, ETV7 (Homo sapiens, UniProt Q9Y603 1-341).
T10 sequence: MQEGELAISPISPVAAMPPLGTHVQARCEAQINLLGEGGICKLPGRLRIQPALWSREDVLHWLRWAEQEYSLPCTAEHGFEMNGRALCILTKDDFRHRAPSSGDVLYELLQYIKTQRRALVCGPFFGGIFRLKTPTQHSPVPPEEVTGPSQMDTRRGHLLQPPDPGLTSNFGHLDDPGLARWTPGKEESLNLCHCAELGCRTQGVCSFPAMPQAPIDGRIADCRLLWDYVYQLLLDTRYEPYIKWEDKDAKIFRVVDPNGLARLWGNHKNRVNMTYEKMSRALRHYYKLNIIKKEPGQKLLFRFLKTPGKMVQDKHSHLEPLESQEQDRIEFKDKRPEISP
To be noted: protein: recombinant; tags: N-terminal GST; dsDNA, one strand shown. Put shortly:
as §1

A further test deals with T11, ELF5 (Homo sapiens, UniProt Q9UKW6-2 1-255).
T11 sequence: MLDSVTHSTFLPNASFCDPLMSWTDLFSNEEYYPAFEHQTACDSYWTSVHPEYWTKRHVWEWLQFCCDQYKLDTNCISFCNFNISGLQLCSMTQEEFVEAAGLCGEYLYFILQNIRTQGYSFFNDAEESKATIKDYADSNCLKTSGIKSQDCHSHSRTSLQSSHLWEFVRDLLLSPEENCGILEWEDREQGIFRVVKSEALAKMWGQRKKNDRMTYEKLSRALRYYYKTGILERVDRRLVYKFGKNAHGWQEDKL
To be noted: protein: recombinant; tags: N-terminal GST; dsDNA, one strand shown. Put shortly:
as §1

In the next test the target is T12, ETV3 (Homo sapiens, UniProt P41162-2 1-143).
T12 sequence: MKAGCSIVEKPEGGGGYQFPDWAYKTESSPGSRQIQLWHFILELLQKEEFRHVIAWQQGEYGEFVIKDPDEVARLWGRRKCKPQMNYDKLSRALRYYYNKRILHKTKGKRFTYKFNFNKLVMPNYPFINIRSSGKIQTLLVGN
To be noted: protein: recombinant; tags: N-terminal GST; dsDNA, one strand shown. Put shortly: as §1

The target of another test is ETV6 (Homo sapiens, UniProt P41212 1-452). The following applies: protein: recombinant; tags: N-terminal GST; dsDNA, one strand shown. A digest of the protocol: as §1
ETV6, sequence (P41212 whole entry): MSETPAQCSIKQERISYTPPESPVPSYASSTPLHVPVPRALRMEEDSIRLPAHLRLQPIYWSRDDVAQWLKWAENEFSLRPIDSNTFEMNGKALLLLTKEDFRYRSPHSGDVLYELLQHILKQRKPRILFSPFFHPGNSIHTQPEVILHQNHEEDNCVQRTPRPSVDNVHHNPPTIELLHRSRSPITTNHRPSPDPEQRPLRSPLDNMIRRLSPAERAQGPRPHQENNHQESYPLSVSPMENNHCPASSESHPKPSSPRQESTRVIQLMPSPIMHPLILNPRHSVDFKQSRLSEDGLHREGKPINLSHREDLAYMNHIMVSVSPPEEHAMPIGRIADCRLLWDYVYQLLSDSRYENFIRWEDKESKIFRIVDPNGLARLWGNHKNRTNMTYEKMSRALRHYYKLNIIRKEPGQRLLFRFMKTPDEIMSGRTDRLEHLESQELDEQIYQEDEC

CRX, sequence (O43186 whole entry): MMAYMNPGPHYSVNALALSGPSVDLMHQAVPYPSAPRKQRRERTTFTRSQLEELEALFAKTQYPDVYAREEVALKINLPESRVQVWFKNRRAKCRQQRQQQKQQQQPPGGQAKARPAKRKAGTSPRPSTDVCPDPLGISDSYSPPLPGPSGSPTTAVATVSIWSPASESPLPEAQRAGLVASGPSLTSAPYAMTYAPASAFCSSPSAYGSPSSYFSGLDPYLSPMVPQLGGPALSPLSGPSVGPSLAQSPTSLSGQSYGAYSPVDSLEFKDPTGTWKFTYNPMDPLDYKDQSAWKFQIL

In the case of TTTGAC, the binding signal in the test with FEV is 1.37 fold enrichment (6-mer frequency, TF over GST control); in the test with ETV5, 1.5 fold enrichment (6-mer frequency, TF over GST control); in the test with HSF1 it was 1.35 fold enrichment (6-mer frequency, TF over GST control); with SPIC it was 1.3 fold enrichment (6-mer frequency, TF over GST control); with ELF4, 1.47 fold enrichment (6-mer frequency, TF over GST control); with ELK4 it was 1.41 fold enrichment (6-mer frequency, TF over GST control). The binding signal in the test with ETV2 is 1.5 fold enrichment (6-mer frequency, TF over GST control); with ELF3, 1.39 fold enrichment (6-mer frequency, TF over GST control); with CRX, 1.37 fold enrichment (6-mer frequency, TF over GST control); with ETV1, 1.42 fold enrichment (6-mer frequency, TF over GST control); with ERF it was 1.49 fold enrichment (6-mer frequency, TF over GST control); in the test with ETV3L, 1.35 fold enrichment (6-mer frequency, TF over GST control). The binding signal with ETS2 is 1.33 fold enrichment (6-mer frequency, TF over GST control); in the test with SPDEF it was 1.48 fold enrichment (6-mer frequency, TF over GST control); with ETV7, 1.58 fold enrichment (6-mer frequency, TF over GST control); in the test with ELF5, 1.34 fold enrichment (6-mer frequency, TF over GST control); with ETV3, 1.38 fold enrichment (6-mer frequency, TF over GST control); in the test with ETV6 it was 1.4 fold enrichment (6-mer frequency, TF over GST control).
